What all share (test): NCI-60 one-dose screen, 48 h (100 = growth as untreated, 0 = no growth, -100 = all killed)
The subject of experiment [1] is SK-MEL-2 melanoma. Conditions: 10 µM unless noted.
The subject of experiment [2] is EKVX NSCLC. As to conditions: 10 µM unless noted.
For experiment [3], the system named is SN12C renal. As to conditions: 10 µM unless noted.
Experiment [4] has as its system UO-31 renal. As to conditions: 10 µM unless noted.
In experiment [5] the test system is TK-10 renal. As to conditions: 10 µM unless noted.
For experiment [6], the system named is ACHN renal. Conditions: 10 µM unless noted.
Experiment [7] deals with CAKI-1 renal. As to conditions: 10 µM.
Experiment [8] relates to A498 renal. As to conditions: 10 µM unless noted.
Experiment [9] concerns CCRF-CEM leukemia. As to conditions: 10 µM unless noted.
Experiment [10] relates to MOLT-4 leukemia. Conditions: 10 µM unless noted.
Experiment [11] concerns SR leukemia. As to conditions: 10 µM unless noted.
Experiment [12] has as its system RPMI-8226 leukemia. As to conditions: 10 µM unless noted.
For experiment [13], the system named is OVCAR-8 ovarian. Conditions: 10 µM unless noted.
Experiment [14] relates to OVCAR-5 ovarian. Conditions: 10 µM unless noted.
Experiment [15] relates to OVCAR-4 ovarian. As to conditions: 10 µM unless noted.
Experiment [16] concerns SK-OV-3 ovarian. As to conditions: 10 µM unless noted.
In experiment [17] the test system is OVCAR-3 ovarian. As to conditions: 10 µM unless noted.
Experiment [18] deals with HS 578T breast. Conditions: 10 µM unless noted.
Experiment [19] concerns NCI/ADR-RES ovarian. As to conditions: 10 µM unless noted.
In experiment [20] the test system is IGROV1 ovarian. Conditions: 10 µM unless noted.

This is part of a sample that, as a whole, favours compounds with a hit. Of some 83,000 tested, about 20% had one in any assay.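 In brief: 96-well plates, 48 h treatment, single concentration, percent growth endpoint.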 Values without a mark were called inactive. Activity calls are given as the source filed them. The calls were made as follows: active = growth percent below 10; inactive = the rest.

For `O=C(CCCCCCN1CC(=O)N2[C@@H](c3cccc(Cl)c3)c3[nH]c4ccccc4c3C[C@H]2C1=O)NO`, the growth was 56% in [1]; 70.1% in experiment [2]; 65.7% in [3]; 60.3% in [4]; 57.1% in experiment [5]; 87.1% in experiment [6]. In addition, the growth in experiment [7] is 47.7%; in experiment [8], 72.8%; in experiment [9], 17.1%; in [10], 17.5%; in experiment [11] it was 39.5%; in experiment [12] it was 15%. Moreover, the growth was 34.8% in experiment [13]; 54.3% in experiment [14]; 61% in experiment [15]; 51.8% in experiment [16]; 36.3% in [17]; 69.3% in experiment [18]. In experiment [19], the growth was 94.3%.
In the case of `NS(=O)(=O)c1ccc(-n2cc(CC=O)nn2)cc1`, the growth is 109% in [1]; 99.2% in experiment [2]; 106% in experiment [3]; 87.7% in experiment [4]; 98.5% in experiment [5]; 107% in experiment [6]. The growth in [7] is 92.2%; in [8], 96%; in experiment [9] it was 110%; in experiment [10], 103%; in experiment [11], 101%; in experiment [12] it was 109%. The growth was 106% in experiment [13]; 104% in experiment [14]; 101% in [15]; 112% in experiment [16]; 109% in [17]; 104% in experiment [19].
Consider `CCCCCCCCNC(=O)c1ccc(Cn2c(CCCC)nc3c(N)nc4ccccc4c32)cc1`, for which the growth in experiment [1] was 95.4%; in experiment [2] it was 62.8%; in experiment [3] it was -77.3% (active); in [4], 11.8%; in experiment [5] it was 78.8%; in experiment [6], 26.6%. For the same molecule, the growth in experiment [7] was -1.97% (active); in experiment [8], 68%; in [9], -1.62% (active); in experiment [10] it was -7.07% (active); in [11] it was 8.69% (active); in experiment [12], -38% (active). Further, the growth was -10.9% (active) in experiment [13]; 75.5% in experiment [14]; -54.3% (active) in [15]; 76.1% in experiment [16]; 69.5% in [17]; 87.4% in experiment [18]. In addition, in experiment [19], the growth was -62.2% (active).
For `C/C(=C(/C)C1CC1CCN(C(=O)c1ccc([N+](=O)[O-])cc1)S(=O)(=O)c1ccc(C)cc1)C1CCCCC1` (stereo unspecified), the growth is 102% in experiment [1]; 82.4% in experiment [2]; 91.8% in experiment [3]; 92.2% in experiment [4]; 108% in [5]; 99% in [6]. Further, the growth was 84.9% in experiment [7]; 105% in experiment [8]; 93.6% in experiment [9]; 80.3% in [10]; 94.8% in experiment [11]; 85.7% in experiment [12]. The growth in [13] is 97.6%; in [14], 101%; in experiment [15] it was 90.8%; in experiment [20] it was 111%; in [17], 96.2%; in experiment [18], 102%. Moreover, the growth in experiment [19] is 94.3%.
Consider `O=C(NNc1nc2cc(F)cc(F)c2n2cccc12)c1ncccn1`, for which the growth was 23.2% in experiment [1]; 11.1% in [2]; 15.7% in experiment [3]; 16% in experiment [4]; 26% in experiment [5]; 9.54% (active) in [6]. The growth in experiment [7] is 17.4%; in experiment [8], 23.8%; in experiment [9], 7.19% (active); in experiment [10], 13%; in experiment [11], 13.2%; in [12] it was 12.7%. The growth in experiment [13] is 16.7%; in experiment [14], 40.5%; in experiment [15] it was 20.9%; in experiment [20], 14%; in experiment [17], 16.3%; in experiment [18], 42.8%. Further, the growth in [19] was -1.21% (active).
As for `Cc1ccc(/C=C/CC(=O)Nc2ccc(C(=O)Nc3ccc(F)cc3N)cc2)cn1`, the growth was 60.7% in experiment [1]; 63.4% in experiment [2]; 73.5% in experiment [3]; 58.9% in [4]; 34.9% in experiment [5]; 80.8% in experiment [6]. Further, the growth was 57.2% in experiment [7]; 38.9% in [8]; 23.3% in experiment [9]; 45.1% in [10]; 46.1% in experiment [11]; 19.8% in experiment [12]. Also, the growth is 48.4% in [13]; 55.7% in [14]; 62.1% in [15]; 65.5% in experiment [20]; 79.5% in [17]; 56.7% in experiment [18]. In [19], the growth was 90%.
Consider `Nc1ccc(-c2nnc(SCc3ccc(O)c4ncccc34)o2)cc1`, for which the growth is 3.45% (active) in experiment [1]; -5.86% (active) in [2]; 6.01% (active) in experiment [3]; -12.5% (active) in experiment [4]; 1.68% (active) in experiment [5]; 2.17% (active) in experiment [6]. Further, the growth in experiment [7] is 4.38% (active); in experiment [8], -40.1% (active); in [9], 5.03% (active); in experiment [10] it was 5.7% (active); in experiment [11], 18.8%; in experiment [12], -9.68% (active). For the same molecule, the growth was 8.94% (active) in experiment [13]; 25% in experiment [14]; -1.57% (active) in experiment [15]; -15.3% (active) in experiment [16]; 7.75% (active) in experiment [17]; -12.6% (active) in experiment [18]. Also, the growth in experiment [19] is -9.89% (active).
With `Nc1c(C(=O)c2ccccc2)sc2nc(-c3cnccn3)cc(-c3cccs3)c12`, the growth in experiment [1] was 111%; in [2], 95.6%; in experiment [3], 95.2%; in experiment [4] it was 88.4%; in [5] it was 106%; in [6] it was 98.3%. Besides, the growth in experiment [7] was 89.9%; in [8], 106%; in experiment [9], 100%; in experiment [10], 105%; in experiment [11] it was 105%; in experiment [12], 108%. The growth in experiment [13] is 103%; in [14], 103%; in experiment [15], 106%; in experiment [16], 103%; in experiment [17] it was 108%; in experiment [18] it was 98.8%. Further, the growth in [19] was 107%.

The record behind these values is PubChem BioAssay (NCI).
